Compounds with a hit are over-represented: about 28% of the library has one in this group of screens.
CYP2C19 activ = human CYP2C19 activators, primary screen, biochemical, luminescence; 96,000 tested, under 10 active; AID 1025, 2008; Cytochrome P450 2C19 (Homo sapiens), P33261; activation factor at 5 µM; recombinant CYP2C19, luciferin-H EGE luminescence; hits give high values; 0 = fully inhibited enzyme, 1 = untreated enzyme;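 active = activation factor of at least 2 at 5 µM in the primary screen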;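 note: 0 = wells with 2.5 mM tranylcypromine and 1 = vehicle-only wells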
CYP2C9 inhib = blockers of cytochrome P450 2C9 activity – biochemical, luminescence, ADME assay, primary screen; CYP2C9 Supersomes, luciferin-H conversion; inhibition, % at 5 µM; 20% of 96,000 active; AID 777, 2007;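 active = blocking of liver enzyme CYP2C9 beyond about 50% at 5 µM, limit read from the data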
Target sequence (P11712 whole entry, looked up): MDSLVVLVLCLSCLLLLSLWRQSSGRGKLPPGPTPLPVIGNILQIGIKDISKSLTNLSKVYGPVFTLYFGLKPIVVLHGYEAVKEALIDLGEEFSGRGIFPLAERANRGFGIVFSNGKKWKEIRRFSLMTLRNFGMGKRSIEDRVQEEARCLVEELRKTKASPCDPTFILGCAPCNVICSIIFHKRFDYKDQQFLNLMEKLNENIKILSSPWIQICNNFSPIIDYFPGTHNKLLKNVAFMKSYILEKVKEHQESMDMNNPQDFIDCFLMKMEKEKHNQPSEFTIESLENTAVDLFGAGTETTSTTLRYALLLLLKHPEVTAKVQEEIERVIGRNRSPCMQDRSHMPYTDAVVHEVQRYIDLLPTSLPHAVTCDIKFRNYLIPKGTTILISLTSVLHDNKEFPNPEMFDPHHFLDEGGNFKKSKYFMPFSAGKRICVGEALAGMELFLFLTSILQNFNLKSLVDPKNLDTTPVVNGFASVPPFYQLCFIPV
CYP2C19 inh = blockers of cytochrome P450 2C19 activity – biochemical, luminescence, ADME assay, primary screen; inhibition, % at 5 µM; P33261; AID 778, 2007; 21% of 96,000 active; CYP2C19 Supersomes, luciferin-H EGE luminescence, 30 min;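 active = CYP2C19 inhibition above a set limit at 5 µM in the primary screen, cut at about 50% in these data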;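 note: plate controls were negative control wells for no effect and 2.5 mM tranylcypromine positive control for full effect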
CYP2C9 act = human CYP2C9 activators, primary screen, biochemical, luminescence; activation factor at 5 µM; Cytochrome P450 2C9 (Homo sapiens), P11712; recombinant CYP2C9, luciferin-H conversion; hits give high values; factor 1 = untreated enzyme, 0 = blocked; AID 1024, 2008; 1.4% of 96,000 active;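 active = activation factor of 2 or more for CYP2C9 at a 5 µM dose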;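 note: 0 = sulfaphenazole-blocked wells and 1 = vehicle-only wells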
PTK2B oligo ant = antagonists of Pyk2 self-association, primary screen, Q293 cells, FERM NanoBiT luminescence, HTS; Protein-tyrosine kinase 2-beta (Homo sapiens), Q14289; hits give low values; z-score (the deposit names both 25 µM and 10 µM); 0.83% of 99,000 active; AID 1347419, 2020;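 active = Z-score of -3 or lower, scaled per plate to the spread of control and sample wells; inactive = z-score above -3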;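 note: negative z-score means lost luminescence so less FERM oligomerization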
* hit, by the source's call; x = no result given.

SMILES	CYP2C19 activ	CYP2C9 inhib	CYP2C19 inh	CYP2C9 act	PTK2B oligo ant
CN(C)S(=O)(=O)N1CCc2ccccc21	0.8	-129.6	16.7	2.3*	-0.11
CCC(=O)Nc1nnc(CSCc2ccc(F)cc2)s1	0.7	6.2	34.6	0.9	0.57
Cn1c(=O)c2c(nc(Oc3ccc(-c4ccccc4)cc3)n2C)n(C)c1=O	1	4.7	1.0	1	0.35
CCCCS(=O)CC(CS(=O)CCCC)OC(=O)c1ccc(C)cc1 (stereo unspecified)	1.1	-5.5	-7.3	1.1	-0.48
CN(C(=O)Cn1nnc(-c2cccc(C(F)(F)F)c2)n1)C1CCCCC1	0.9	-78.8	9.3	1.8	-0.26
CC(C)(C)C(=O)c1cn(CC(=O)NCc2ccc3c(c2)OCO3)c2ccccc12	0.5	50.5*	52.7*	0.5	-1.04
CCn1c(CCn2c3ccccc3c3ccccc32)n[nH]c1=S	x	x	x	x	-1.5
CC1C(c2ccccc2)C(C#N)(C#N)C2(C#N)C(=O)NC1(N)C2C (stereo unspecified)	0	34.4	98.2*	0.7	0.12
Cc1ccc2c(c1)cc(C)c1nnc(SCC(=O)NCc3ccco3)n12	0.8	-28.8	22.7	1.3	0.32
COc1ccc(NC(=O)c2ccccc2NC(=O)C2CCCO2)cc1 (stereo unspecified)	0.5	80.0*	50.2*	0.2	0.09
COc1cc(-c2nnc(SCc3cccnc3)n2C)cc(OC)c1O	0.7	14.9	29.9	0.9	0.89
CCOCCCNS(=O)(=O)c1ccccc1	0.4	1.1	60.4*	1	0.11
Cc1nn(C)c(C)c1NC(=O)CCCSc1nc(-c2ccco2)cc(C(F)(F)F)n1	x	x	x	x	2.27
O=C1CC(c2ccccc2)n2nc(N3C(=O)c4ccccc4C3=O)nc2N1 (stereo unspecified)	1.1	1.5	-5.5	1	0.37
COC(=O)c1ccc(S(=O)(=O)N2C3CCC2CC(NC(=O)C2CC2)C3)cc1 (stereo unspecified)	0.7	17.2	25.1	0.8	-0.43
O=C1CC(SCc2nc3ccccc3[nH]2)C(=O)N1c1ccc(F)cc1 (stereo unspecified)	0.8	0.1	23.3	1	-1.13
Cc1ccc(C2=N/C(=C\N(C)C)C(=O)O2)cc1	0.9	-8.4	5.2	1.1	0.73
CC1(C)Cc2c(c(N3CCOCC3)nc3snc(N)c23)CO1	1	34.6	-0.7	0.7	-0.45
c1ccc(CCNc2nc3ccccc3s2)cc1	0	81.5*	97.0*	0.2	2.06
C=CCN1C(=O)C2C(C(=O)NC3CCCCC3)C3C=CC2(O3)C1C(=O)NC1CCCC1 (stereo unspecified)	1.1	-13.5	-10.7	1.1	1.06
CN(C)/C=C1\C(=O)N(c2ccc([N+](=O)[O-])cc2)N=C1c1ccccc1	0.9	28.2	13.1	0.7	0.54
CCC(C)NC(=O)Cn1c(=O)n(CCCCC(=O)NCc2ccco2)c(=O)c2ccccc21 (stereo unspecified)	0.8	26.7	21.3	0.7	0.6
O=S(=O)(NC1CC2CCC1C2)c1ccc2c(c1)OCCO2 (stereo unspecified)	0	77.5*	96.9*	0.2	-1.59
CCOC(=O)C1CCN(S(=O)(=O)c2cc(Cl)c(C)cc2OC)CC1	0	2.8	97.9*	1	-0.05
CCOc1ccc(NC(=O)N(CCC(C)C)C2CCN(C(C)=O)CC2)cc1	0.9	10.3	6.2	0.9	0.61
SMILES	CYP2C19 activ	CYP2C9 inhib	CYP2C19 inh	CYP2C9 act	PTK2B oligo ant
COC(=O)c1cc(NC(=O)CN(c2ccccc2OC)S(=O)(=O)c2ccccc2)ccc1Cl	0.5	96.8*	52.5*	0	-1.61
Cc1cc2ccccc2n1CCNC(=O)C(C)C	0.5	7.9	50.4*	0.9	x
O=P(Cc1nnco1)(c1ccccc1)c1ccccc1	0.9	20.7	8.0	0.8	0.37
CN(C)c1nc(SCCOC(=O)c2ccccc2)nc(N(C)C)n1	0	61.7*	98.7*	0.4	0.5
O=c1c2ccccc2c2c(O)nc(-c3ccccc3)n2n1Cc1ccccc1	0.9	53.9*	10.3	0.5	-0.43
O=S(=O)(N1CCOCC1)n1c(Cc2ccccc2)nc2ccccc21	0.3	49.3	75.0*	0.5	0.19
N#Cc1c(C(F)(F)F)cc(-c2ccccc2)[nH]c1=O	1.1	57.8*	-9.8	0.4	0.62
Cc1[nH]nc2c1C1(C(=O)N(Cc3ccc(Cl)cc3)c3ccccc31)C(C#N)=C(N)O2 (stereo unspecified)	0.1	92.0*	88.8*	0.1	-1.47
O=C(NCc1cccnc1)c1cnc2sccn2c1=O	1	-10.6	2.3	1.1	x
COc1ccccc1-c1cc(C(=O)N/N=C/c2ccc(C)s2)c2ccccc2n1	0.3	99.6*	74.9*	0	-2.32
COc1ccc(N2Cc3cccc(C(=O)N4CCN(C(=O)c5ccco5)CC4)c3C2=O)cc1	0.7	63.8*	26.2	0.4	x
CCN(CC)C(=O)COc1ccc(-c2nnc(N3CCCCC3)c3ccccc23)cc1	0.5	79.5*	52.3*	0.2	-0.21
CC(=O)Nc1ccc(S(=O)(=O)NCCc2ccc(S(N)(=O)=O)cc2)cc1	1.1	25.3	-6.7	0.7	0.8
O=S(=O)(NCC1CCCO1)c1ccc2c(c1)OCCO2 (stereo unspecified)	0.6	-3.4	43.7	1	-0.61
COc1ccc(CNC(=O)Cn2nc(Cc3cccnc3)c3ccccc3c2=O)cc1	0.6	75.8*	43.8	0.2	x
CC12CCC(C(=O)NCc3ccc4c(c3)OCO4)(CC1=O)C2(C)C (stereo unspecified)	0.5	3.1	47.3	1	-0.06
O=C(Nn1c(-c2ccccc2)nc2ccccc2c1=O)c1cccs1	x	x	x	x	-0.41
COc1ccccc1CNn1c(-c2cccc(C)c2)nc2ccccc2c1=O	0	86.2*	96.7*	0.1	-0.8
CCOC(=O)c1c(-c2ccccc2)oc2cc(CN(C)C)c(O)c(CN(C)C)c12	x	x	x	x	-1.51
O=C(Nc1ccc2c(c1)OCO2)C1CCN(S(=O)(=O)c2ccc3c(c2)OCCO3)CC1	1.1	-24.6	-6.0	1.2	0.45
COc1ccccc1CC1(C)NC(=O)N(CC(=O)N2CC(C)OC(C)C2)C1=O (stereo unspecified)	0.4	-14.4	56.7*	1.1	2.03
COc1ccc(CCNS(=O)(=O)c2ccc(N3CCCC3=O)cc2)cc1	x	x	x	x	1.24
COc1ccc(CCn2c(C)cc3c(c2=O)C(c2ccncc2)C(C#N)=C(N)O3)cc1OC (stereo unspecified)	0.2	79.2*	82.9*	0.2	0.4
CCCn1c(CNS(=O)(=O)c2ccc(C)cc2)nc2ccccc21	0.6	-22.6	35.9	1.2	x
COc1ccc(O)c(-c2[nH]ncc2C(=O)c2ccccc2)c1	0.2	63.7*	81.2*	0.4	-3.49*
Fc1ccccc1CSc1nnc(-c2ccccc2)o1	0.1	76.7*	87.3*	0.2	-0.5

Screens (PubChem BioAssay)
